From PubChem BioAssay
RAM inhibit – inhibitors of the yeast RAM network, primary screen, dse1pr::URA3 reporter, 5-FOA selection; S. cerevisiae dse1pr::URA3 reporter, 5-FOA growth OD615, 2 d; analog-sensitive cbk1-as2 kinase mutant strain; hit rate 1.8% among 190,000; inhibition, % at 50 µM;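 active means inhibition above a set limit, 3 SD over mean compound inhibition, cut at about 8.4% in these data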;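 further: 0% = DMSO-only wells with no growth and 100% = 10 µM 1-NA-PP1 full growth; inhibition rescues growth on 5-FOA so higher OD means more RAM inhibition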
EP2 mod – EP2 receptor modulators, cAMP readout, primary screen, cell-based, HTRF cAMP, PGE2 stimulation; hit rate 0.83% among 260,000; EP2-expressing cells, cAMP HTRF FRET, PGE2 co-stimulation; induction, % at 25 µM;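 active means compounds whose cAMP rise, as percent of the full-agonist control response, exceeds 60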;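 further: rat C6 glioma line stably carrying human EP2 under a CMV promoter; the protocol text gives 20 µM as final concentration; 100% = response of wells given 1 µM PGE2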
PG9 Ab binder – binders of HIV-1 gp120 antibody PG9, primary screen, biochemical, TR-FRET; HIV-1 gp120 / PG9 antibody interaction; TR-FRET gp120-PG9 antibody binding; inhibition, % at 6.7 µM; hit rate 0.43% among 360,000; AID 624416, 2012; in the data active means inhibition above about 8.5%
NR1D1 modulator – modulators of Rev-erb alpha DNA binding, primary screen, biochemical, FITC-DNA, fluorescence polarization, uHTS. AID 1259318, 2017. Rev-erbα–FITC-DNA binding, 90 min. activity, % at 10 µM. hit rate 0.79% among 370,000;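 active means activity above about 14%, limit read from the data; passing the limit was not always enough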;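 further: 0% = DMSO wells with 35 nM protein and 100% = DMSO wells with 750 nM protein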
Target sequence (P20393 whole entry, looked up): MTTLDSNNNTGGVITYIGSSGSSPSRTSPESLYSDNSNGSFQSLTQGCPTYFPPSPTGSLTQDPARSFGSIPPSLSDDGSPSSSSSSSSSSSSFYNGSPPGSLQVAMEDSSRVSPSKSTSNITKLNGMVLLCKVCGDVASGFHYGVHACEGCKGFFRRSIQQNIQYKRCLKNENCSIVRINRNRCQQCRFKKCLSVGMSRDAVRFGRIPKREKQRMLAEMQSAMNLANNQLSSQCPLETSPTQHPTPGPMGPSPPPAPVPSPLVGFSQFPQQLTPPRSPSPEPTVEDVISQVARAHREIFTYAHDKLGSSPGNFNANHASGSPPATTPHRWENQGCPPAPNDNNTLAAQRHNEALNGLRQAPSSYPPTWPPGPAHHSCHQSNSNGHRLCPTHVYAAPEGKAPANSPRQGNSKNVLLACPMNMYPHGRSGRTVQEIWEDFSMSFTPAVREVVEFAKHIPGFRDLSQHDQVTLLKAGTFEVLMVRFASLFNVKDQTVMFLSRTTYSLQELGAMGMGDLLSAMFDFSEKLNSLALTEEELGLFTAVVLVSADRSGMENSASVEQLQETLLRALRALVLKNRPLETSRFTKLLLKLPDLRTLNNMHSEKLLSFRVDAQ
SKN-1 inh – suppressors of acrylamide-induced Pgst-4::GFP reporter in worms, primary screen, SKN-1 inhibitor project, whole organism, uHTS, GFP/RFP fluorescence ratio, strain VP596; AID 624304, 2012; inhibition, % at 21.8 µM; hit rate 0.49% among 360,000; C. elegans VP596 Pgst-4::GFP/RFP ratio, 24 h;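 active means interference check ratio from 0.5 to 1.5 plus GFP to RFP signal ratio inhibition reaching or exceeding a fixed threshold, cut at about 30% in these data, passing the limit was not always enough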
EP2 antag – human EP2 receptor antagonists, primary screen, TR-FRET cAMP, C6 glioma cells; inhibition, % at 25 µM; hit rate 0.52% among 260,000; Prostaglandin E2 receptor EP2 subtype (Homo sapiens), P43116; C6 glioma cells expressing human EP2; cells stimulated with saturating PGE2;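 active means percent inhibition above 40 after rounding to a whole number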;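 further: rat C6 glioma host cells with rolipram phosphodiesterase inhibitor present; the protocol text gives 20 µM as final concentration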
Numbers without * were called inactive; · = no result shown. Shown are actives, neighbours in structure and some others; about 2.9% of the full set was active somewhere.

SMILES	RAM inhibit	EP2 mod	PG9 Ab binder	NR1D1 modulator	SKN-1 inh	EP2 antag
Cc1c(NC(=O)c2nn3c(C(F)(F)F)cc(-c4ccccc4)nc3c2Br)c(=O)n(-c2ccccc2)n1C	8.6*	-59.6	-0.4	8.5	4.6	7.4
c1ccc(Nc2nc(NCC3CCCO3)c3ccccc3n2)cc1 (configuration not stated)	0.0	-86.5	-2.2	7.1	18.7	12.8
COc1nc(-c2ccccc2)ccc1-c1noc(-c2ccccc2)n1	11.0*	37.5	0.9	13.8	0.3	14.2
COc1ccccc1NC(=O)CNC(=O)Cn1cnc2sc(C)c(C)c2c1=O	·	·	0.7	-4.5	0.2	·
Cc1cc(C)n(-c2nc3ccccc3s2)n1	2.8	5.7	-1.3	-4.1	-5.6	11.3
Cc1cccc2cc(C#N)c(NC3CCCCC3)nc12	·	78.1*	·	·	·	14.8
CCOC(=O)CCC(=O)NCc1ccc2c(c1)cc(C)n2C	0.1	7.4	1.8	-3.3	67.3	5.3
O=C(Nc1ccnc(-c2cccnc2)n1)c1ccc(F)cc1	0.9	-66.5	·	·	·	2.9
CN(C)S(=O)(=O)c1cccc(-c2nnc(SCc3ccc4c(c3)OCCO4)o2)c1	1.7	13.6	0.2	1.1	1.1	-1.7
CN1/C(=C/C(=O)c2ccc(Cl)cc2)Sc2cc3c(cc21)OCO3	2.7	-61.9	-27.1	-31.3	11.1	75.4*
c1ccc(-n2cnc3ccccc32)nc1	·	·	0.9	0.3	14.2	·
CCC1=C(C[C@H]2NCCc3ccccc32)C[C@H]2c3cc(OC)c(OC)cc3CCN2C1	·	22.0	·	·	·	53.1*
O=C(Nc1ccc(Cl)cn1)c1ccccc1F	1.5	28.3	2.5	-3.2	59.0*	6.4
Cc1ccc(C(=O)Nc2cccc(-c3cnc4ccccc4n3)c2)cc1	4.7	-5.2	0.3	-1.7	12.5	3.3
CCOC(=O)COn1c(-c2cccc(Cl)c2)nc2ccc([N+](=O)[O-])cc21	1.5	4.6	0.5	2.0	38.0*	17.9
COc1ccc(CN2CCN(C(=O)c3ccc(OC)c(OC)c3)CC2)cc1Br	·	-43.0	·	·	·	5.9
Cc1nc(SCC(=O)Nc2ccccc2F)nc2c1CCCC2	·	78.6*	·	·	·	8.1
O=C(OCC#CCSc1nc2ccccc2o1)C1=CC2C=CC=CC2OC1=O (configuration not stated)	·	-32.9	·	·	·	8.0
COc1ccc(-c2ccc(-c3noc(-c4ccco4)n3)c(OC)n2)cc1	3.7	38.4	1.6	16.8	6.0	7.9
O=S(=O)(c1cccc(F)c1)N1CCC(n2nnc3cc(F)ccc32)CC1	·	-61.3	·	·	·	0.6
CCOc1ccc(/C(O)=C2/C(=O)C(=O)N(CCOCCO)C2c2cccnc2)cc1 (configuration not stated)	2.6	55.4	9.0*	-5.1	-25.7	25.9
N#C/C(=C\c1ccc(-c2ccccc2)cc1)c1nc(-c2ccco2)cs1	8.4*	29.3	-1.1	-1.9	25.5	5.9
CCc1cccc(C)c1NC(=S)NCc1ccc2c(c1)cc(C)n2C	4.5	-33.7	-0.8	-5.0	97.3*	11.5
O=c1c2ccccc2ncn1-c1cccc(Br)c1	·	·	-1.0	8.1	12.0	·
O=C(Nc1ccc(F)cc1)Nc1cnccn1	·	·	0.8	9.1	8.9	·
SMILES	RAM inhibit	EP2 mod	PG9 Ab binder	NR1D1 modulator	SKN-1 inh	EP2 antag
Cc1nc(SCC(=O)NC2CCCCC2)[nH]c(=O)c1Cc1ccccc1	·	-11.6	·	·	·	16.7
O=C1CCC(/C=C/c2ccccc2)=NN1Cc1ccccc1	0.4	-57.7	-2.8	5.0	4.5	3.0
C=CCN(CC=C)CC(O)CN(c1cc([N+](=O)[O-])ccc1OC)S(=O)(=O)c1ccccc1 (configuration not stated)	0.5	-13.2	-1.2	2.4	38.2*	9.5
Cc1ccc(OCCCCn2cnc3ccccc32)c(C)c1	0.5	-3.6	-1.9	3.5	44.4*	9.1
CCCC1=NN2C(=N)/C(=C\c3ccc(SCc4ccco4)o3)C(=O)N=C2S1	7.5	-5.0	·	·	43.8*	9.5
CCOc1nc(CC(C)C)c2c(c1C#N)CC(C)(C)OC2	·	61.9*	1.4	1.2	-13.8	5.8
COc1ccc(C2=NOC(C(=O)Nc3ccc(C)cc3)C2)cc1OC (configuration not stated)	9.2*	-25.3	-0.1	5.8	2.0	3.7
CC(C)C(c1nnnn1CC1CCCO1)N1CCN(Cc2ccccc2)CC1 (configuration not stated)	·	13.1	·	·	·	5.3
O=C(O)[C@H]1CCCC[C@@H]1c1c2ccc(=O)c(O)c-2oc2c(O)c(O)ccc12	·	-16.6	·	·	·	41.7*
CCN(CC)c1nc(-c2ccc(Cl)cc2)cc(C(F)(F)F)c1C#N	9.6*	36.0	-1.1	1.5	-6.3	7.5
CC(C)C(=O)N1CCCc2cc(C(=O)CN3CCN(c4ncccn4)CC3)ccc21	·	3.3	·	·	·	6.1
O=C(Cn1nnc(-c2ccc(S(=O)(=O)N3CCCC3)cc2)n1)NCc1ccco1	·	-33.5	·	·	·	8.6
C=CCN=C1S/C(=C/c2cccc([N+](=O)[O-])c2)C(=O)N1CC=C	·	64.2*	0.2	4.2	17.6	8.7
CCOC(=O)c1cc2occc2n1CC(=O)N1CCC(C)CC1	·	-2.3	·	·	·	12.1
CCC(C)NC(=O)c1ccccc1NC(=O)C1COc2ccccc2O1 (configuration not stated)	8.8*	-18.1	0.0	4.4	1.4	5.7
CCC(C(=O)OCC(=O)Nc1ccc(Cl)c(S(=O)(=O)N(C)C)c1)c1ccccc1 (configuration not stated)	10.3*	-9.8	-1.6	-2.3	-4.1	8.4
C/C=C/Cn1c(SCc2ccc(Cl)cc2)nc2c1c(=O)[nH]c(=O)n2C	6.0	63.4*	-0.6	5.6	0.1	7.5
COc1ccc([C@@H]2C[C@H](C(=O)Nc3cccc(C(C)O)c3)N(C)S(=O)(=O)N2)cc1OC (some centres not stated)	·	-6.4	·	·	·	·
CCC(C)c1ccccc1NC(=O)Cc1coc2cc3c(cc12)CCC3 (configuration not stated)	9.5*	56.9	0.2	-2.3	12.3	5.2
Cn1c2ccccc2c(=O)c2c(=O)n(Cc3ccco3)c(-c3ccc(C(C)(C)C)cc3)nc21	·	64.6*	·	·	·	10.2
Cc1cc(C)nc(/N=c2/ssnc2Cl)c1	-0.3	-4.5	1.0	3.0	-12.7	11.0
C[C@H](Cn1nnc2ccccc21)NC(=O)CCn1cnc2ccccc2c1=O	·	-14.5	·	·	·	9.5
CN(C)S(=O)(=O)c1ccc(C(=O)Nc2ccccc2[N+](=O)[O-])cc1	1.4	-21.7	-2.4	-2.4	13.3	8.0
COc1ccc(-c2ccnc(SCC(=O)c3ccc(Cl)cc3)n2)cc1	8.9*	16.2	0.6	-1.1	13.7	2.2
CC1CCN(c2nc3c(c(=O)n(C)c(=O)n3C)n2CCSc2nc3ccccc3s2)CC1	3.5	61.0*	-2.2	3.0	-17.5	9.2
O=C(COC(=O)Cc1ccc(Cl)cc1)Nc1ccccc1-c1ccccc1	7.7	43.3	-3.5	5.7	4.7	11.3
